From publication PMC4552634, “A New Set of Chemical Starting Points with Plasmodium falciparum Transmission-Blocking Potential for Antimalarial Drug Discovery” (PLoS ONE, 2015)
The whole screen tested about 13,000 compounds, of which about 3,200 (25%) showed an effect of 50% or more. The list shows a part of the results.

System: P. falciparum stage V gametocytes
Set-up: BacTiter-Glo ATP luminescence viability of purified stage V gametocytes in 384-well plates, per cent inhibition versus DMSO
Details: 48 h, 5 µM; inhibitor

Compound | % Inhibition
O=C(COc1ccccc1)Nn1cnc2ccccc21 [TCMDC-124536] | 15.87%
CCCCc1cc(NCc2ccncc2)nc(Nc2ccc(C)cc2)n1 [TCMDC-134000] | -5.693%
CCCC[C@H](NC(=O)OC(C)(C)C)C(=O)Nc1ccc(Cc2ccc(NC(=O)[C@H](CCCC)NC(=O)OC(C)(C)C)cc2)cc1 [TCMDC-131870] | -71.66%
CCCc1cc2c3c(N)nc(N)nc3ccc2n1CC [TCMDC-137946] | 108%
CC(=O)c1ccc(NC(=O)Nc2ccc3nccc(N4CCN(C)CC4)c3c2)cc1 [TCMDC-139331] | -18.7%
CCN(CC)CCN(Cc1ccc(-c2ccc(C(F)(F)F)cc2)cc1)C(=O)Cn1c(CCc2cccc(F)c2F)nc(=O)c2sccc21 [TCMDC-140937] | 80.29%
N#Cc1ccc2[nH]cc(CN3CCC4(CC3)CN(CCNCc3ccccc3)C(=O)O4)c2c1 [TCMDC-136732] | -34.87%
Cc1cc(-c2cc(Cl)ccc2Cl)no1 [TCMDC-131691] | -15.9%
CC(=O)Oc1c(C2C=CCCC2)c(OC(C)=O)c2ccccc2c1OC(C)=O (stereo not drawn) [TCMDC-138176] | 9.671%
CN(C)c1ccc(CN2CCC(NC(=O)c3ccc(-c4ccc(N(C)C)cc4)s3)CC2)cc1 [TCMDC-134331] | 56.81%
O=C(O)C(F)(F)F.c1ccc2[nH]c(-c3ccc(-c4ccc(CN5CCN(CCN6CCOCC6)CC5)cc4)cc3)nc2c1 [TCMDC-133928] | -28.02%
O=c1cc(NCc2ccccc2NCc2ccc(Cl)c(Cl)c2)[nH]c2ccccc12 [TCMDC-139499] | -0.9265%
O=C(NCC(NCCCNc1cc(=O)c2ccccc2[nH]1)c1cc(Br)cc(Br)c1)C1=CCCC1 (stereo not drawn) [TCMDC-140317] | -52.55%
COc1ccc2ncc(F)c([C@@H](O)CN3CCC(NCc4cc5c(cn4)OCS5)CC3)c2c1 [TCMDC-135862] | 14.45%
COc1ccc(S(=O)(=O)NC2CCN(CCNC(=O)Nc3cc(C)nc4ccccc34)C2)cc1 (stereo not drawn) [TCMDC-136141] | -35.07%
COCC(=O)N(Cc1ccccc1-c1ccc(CNCCc2ccccc2)cc1)C1CCN(Cc2ccccc2)CC1 [TCMDC-140534] | 105.6%
O=C(Nc1ccc(-c2ccccc2)cc1)Nc1cccc(OCCN2CCCC2)c1 [TCMDC-139541] | -48.88%
O=C1OC(c2ccccc2)(c2ccccn2)CN1C1CCN(Cc2cccn2-c2ccc(Cl)cc2)CC1 (stereo not drawn) [TCMDC-134418] | 32.68%
C[C@@H](CC1CCCCC1)OC(=O)N(C)[C@H]1CCN(C#N)C1 [TCMDC-138501] | 35.73%
CCCCCCN1CCC(NCc2cccc(C#N)c2)CC1 [TCMDC-141670] | -17.05%
COc1ccc(Oc2ccc(-c3c(C)[nH]c(C)cc3=O)cc2)cc1 [TCMDC-137401] | 68.99%
O=C(/C=C/c1ccc(Cl)c(Cl)c1)NCC(CCCN1CCC(c2c[nH]c3ccccc23)CC1)c1ccccc1 (stereo not drawn) [TCMDC-139506] | -7.536%
Oc1ccc(CN2CCC(NCc3cccc4ccccc34)CC2)cc1 [TCMDC-141654] | 18.51%
CC(C)(C)C1CCC(CC2=C(C(=O)O)c3ccccc3C2=O)CC1 (stereo not drawn) [TCMDC-137496] | 8.625%

Compound | % Inhibition
O=C(Nc1ccc2ccccc2c1)c1ccc(CN2CCC(Cc3ccccc3)CC2)cc1 [TCMDC-123818] | 92.78%
CC[C@H]1CN(Cc2cccc(O)c2)CC[C@H]1CCCc1ccnc2ccc(O)cc12 [TCMDC-140337] | 3.253%
Cc1ncccc1C(=O)Nc1cccc(-c2cccc(-c3nc4ccc(C(F)(F)F)cc4[nH]3)c2)c1 [TCMDC-136860] | -20.59%
COc1ccc2nccc([C@@H](O)CN3CCC(NCCNc4cccc(F)c4)CC3)c2c1 [TCMDC-140716] | -36.18%
Nc1nc(N)c2c(ccc3c2ccn3Cc2ccccc2)n1 [TCMDC-141977] | 66.05%
O=C(Nc1ccc(Cl)cc1)c1ccc(CN2CCCN(CC3CCCCC3)CC2)cc1 [TCMDC-136400] | -37.54%
COc1ccc2nccc(N3CCC(O)(CCNCc4ccc5c(n4)NC(=O)CS5)CC3)c2n1 [TCMDC-134553] | -13.65%
COc1ccc(CNC2Cc3ccccc3C2)cc1-c1ccc(S(=O)(=O)NCCN2CCCC2)s1 [TCMDC-132258] | 106.2%
Cc1cc(C)c(O)c(-c2cc(C(=O)Nc3ccc(S(=O)(=O)N4CC(C)OC(C)C4)cc3)[nH]n2)c1 (stereo not drawn) [TCMDC-125184] | -32.33%
C=CCOc1ccccc1CNCC(O)c1cccc(C(F)(F)F)c1 (stereo not drawn) [TCMDC-140394] | 31.37%
COc1ccc2nc(-c3ccccc3)cc(NN=Cc3ccc([N+](=O)[O-])o3)c2c1 [TCMDC-142040] | -17.37%
O=C(NCC(c1ccc(C(F)(F)F)cc1)N1CCCC1)c1cc(-c2ccncc2)c(-c2cccc(O)c2)o1 (stereo not drawn) [TCMDC-135665] | 33.87%
Cc1[nH]c2ccccc2c1C(=O)CSc1nn(-c2ccccc2)c(=S)s1 [TCMDC-124893] | 60.68%
Fc1ccc2c(NN=Cc3ccccc3F)ccnc2c1 [TCMDC-142018] | 101.1%
COc1cc2nc(NCCN3CCOCC3)n3nc(-c4ccccc4)nc3c2cc1OC [TCMDC-124407] | -12.35%
CC(C)(C)OC(=O)NCCc1cccc(-c2c[nH]c3ncc(-c4cccc(NS(C)(=O)=O)c4)cc23)c1 [TCMDC-136294] | 27.56%
O=C(/C=C/c1ccc(Cl)c(Cl)c1)NCCCCCN1CCCN(C(=O)Nc2cccc(Cl)c2)CC1 [TCMDC-135749] | -36.61%
O=C(C=Cc1ccc(Cl)c(Cl)c1)NCCCCCN1CCC(CCNC(=O)c2cccc3ccccc23)CC1 [TCMDC-139565] | 43.11%
O=C1NC(c2ccc(N3CCCCCC3)cc2)Nc2ccccc21 (stereo not drawn) [TCMDC-125058] | 38.08%
Cc1ccc(-c2nnc(Nc3ccc(C(=O)N4CCCCC4)cc3)c3ccccc23)cc1S(=O)(=O)NCC1CCCO1 (stereo not drawn) [TCMDC-125618] | 37.21%
Cc1ccccc1Cc1cccc(/N=C(\N)Nc2ccc(Cl)cc2)n1 [TCMDC-138942] | 89.67%
CC(C)NCc1cccc(-c2ccc(NC(=O)c3ccc(C#N)cc3)cc2)c1 [TCMDC-132669] | -2.892%
CC(C)C[C@H](Nc1ccnc(NCC2CCCCC2)n1)C(=O)Nc1ccccc1 [TCMDC-134714] | -42.51%
CC(C)(C)OC(=O)N1CCN(c2ccccc2NC(=O)c2cccc(C(F)(F)F)c2Oc2ccc(F)cc2)CC1 [TCMDC-140951] | -16.31%

Compound | % Inhibition
CCC(C)(C)C1CCc2nc(N)nc(N)c2C1 (stereo not drawn) [TCMDC-137870] | -20.62%
CCN(CC)CCNc1nccc(N(C)c2ccc(NC(=O)Nc3cc(C(F)(F)F)ccc3F)cc2)n1 [TCMDC-141632] | 74.5%
COc1ccc(F)cc1-c1ccccc1CNC(=O)c1cnn(-c2ccc([N+](=O)[O-])cc2)c1C(F)(F)F [TCMDC-136460] | -26.92%
O=S(=O)(c1ccccc1)n1ccc2cc(Nc3ncnc4cc(C#C[C@H]5CCCN5)sc34)ccc21 [TCMDC-138913] | 83.41%
Cc1[nH]c(C)c(-c2ccc(-c3ccccc3C(F)(F)F)nc2)c(=O)c1Br [TCMDC-135881] | 80.96%
O=C(Nc1cccc(-c2cccc(-c3nc4ccc(C(F)(F)F)cc4[nH]3)c2)c1)c1cccnc1Cl [TCMDC-136838] | -52.15%
CC(C)Oc1ccc(CCCON2C(N)=NC(N)=NC2(C)C)cc1 [TCMDC-131759] | 12.88%
N#Cc1ccc(NC(=NC2CCN(Cc3ccccc3)CC2)Nc2ccccc2Cl)c(O)c1 [TCMDC-140256] | -5.798%
Cc1cccc(C(=O)NCCCN2CCC(NC(=O)/C=C/c3ccc(Cl)c(Cl)c3)CC2)c1 [TCMDC-133355] | -67.88%
CN(C)CCNc1ncnc2c1[nH]c1ccc(Cl)cc12 [TCMDC-124582] | 1.888%
Cc1cc(Nc2ccc(Oc3ccc(Cl)cc3)cc2)nc(N)n1 [TCMDC-138073] | -5.729%
NCCCNc1nc(Nc2ccc(C(F)(F)F)cc2F)c2c(=O)[nH]ccc2n1 [TCMDC-135056] | 108.1%
CCOc1cc(O)c(-c2nc(N)ncc2-c2ccc3c(c2)OCCO3)cc1CC [TCMDC-125234] | 11.3%
Nc1nc2c(cnn2CCCCCCCP(=O)(O)O)c(=O)[nH]1 [TCMDC-137339] | 21.15%
NC(N)=NN=C1C=Cc2cccc3cccc1c23 [TCMDC-137662] | -87.82%
OCC1CCN(Cc2cccc(-c3ccc(-c4nc5ccc(C(F)(F)F)cc5[nH]4)cc3)c2)CC1 [TCMDC-133123] | 76.36%
O=C(Nc1ccc(CCNCc2ccccc2)cc1)Nc1ccc(OC(F)(F)F)cc1 [TCMDC-141914] | -0.1841%
N#Cc1ccccc1N1CCN(C2CCC(NC(=O)c3n[nH]c4cc(C(F)(F)F)ccc34)CC2)CC1 (stereo not drawn) [TCMDC-134100] | -13.75%
Cc1cc(-c2ccc3occ(CCN)c3c2)cnc1N [TCMDC-138139] | 54.74%
N#Cc1ccc2c(c1)CCN(CCC1CCC(NC(=O)c3ccc(-c4ccccc4)s3)CC1)CC2 (stereo not drawn) [TCMDC-139837] | -13.04%
O=c1cc(NCCCNCc2cc(C(F)(F)F)ccc2F)[nH]c2ccccc12 [TCMDC-139423] | -83.26%
COc1cc2cc(-c3nc4ccccc4[nH]3)c(N)nc2cc1OC [TCMDC-125600] | 19.66%
c1ccc2c(NCCCCCCCCCNc3ccnc4ccccc34)ccnc2c1 [TCMDC-137750] | 102.2%
Cc1cc(C2NC(=O)c3ccccc3N2)c(C)n1-c1ccc2c(c1)OCO2 (stereo not drawn) [TCMDC-125051] | 5.355%
